Experiment [1] deals with Peroxisome proliferator-activated receptor gamma (Homo sapiens) (UniProt P37231). The experiment can be described thus: OT_PPARg_PPARgSRC1_1440: Odyssey Thera (OT) 24-hour Protein-Complementation Assay for Peroxisome Proliferator-activated Receptor Gamma/ SRC-1 Co-activator (AID 2283388; active means hit-call score of the fitted dose curve at least 0.9, where 1 is the maximum;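 further: nuclear to cytoplasmic ratio of reconstituted Venus YFP fluorescence in fixed imaged cells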). An outline of the steps: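 Protein-fragment complementation between PPARg and coactivator SRC-1 was measured by fluorescence imaging in transiently transfected HEK293T cells after 24 h treatment. Signal was quantified as N/C ratio in the 488 nm channel, with DMSO as negative control.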

Experiment [2] is described as follows: ACEA_AR_agonist_AUC_viability: ACEA Biosciences xCELLigence Real-Time Cell Analysis on Androgen Receptor Agonism for Viability (AID 2283775; active means hit-call score of the fitted dose curve at least 0.9, where 1 is the maximum). The essentials: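 Viability endpoint from xCELLigence impedance in 22Rv1 prostate cells at 80 h. Eight-point series, 100 uM maximum final.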
The nature of experiment [3]: ACEA_AR_antagonist_AUC_viability: ACEA Biosciences xCELLigence Real-Time Cell Analysis on Androgen Receptor Antagonism for Viability (AID 2283776; active means hit-call score of the fitted dose curve at least 0.9, where 1 is the maximum;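 further: 22Rv1 human prostate cancer cells growing on impedance electrode plates; area under impedance growth curve at 80 h after dosing as viability; hits lower the growth signal relative to DMSO meaning cytotoxicity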). The essentials:
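22Rv1 prostate cells, continuous dosing up to 100 uM final (0.5% DMSO max), duplicate plates. Growth measured by impedance; AUC at 80 h, loss of signal vs DMSO.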

A short description of experiment [4]: BSK_3C_Vis: BioMAP Diversity Plus: 3C Assay for Morphology Visualization (AID 2283025).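 Further: fitted both ways so gain or loss versus DMSO counts.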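 On AC50: light microscopy image of cell morphology used as background control.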 As to conditions: primary human endothelial cells (HUVEC). An outline of the steps:
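Light-microscopy morphology readout, 24 h exposure, human primary umbilical vein endothelium; analysed relative to DMSO with bidirectional fitting.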

Read-out in experiment [5]: Transforming growth factor beta 1 (TGFb1), TGFB1 (gene 7040)
Briefly: BSK_BE3C_TGFb1: BioMAP Diversity Plus: BE3C Assay for Transforming growth factor beta 1 (TGFb1) Biomarker Activity (AID 2283036;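 further: TGF-b1 protein level measured by ELISA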). As to conditions: primary human bronchial epithelial cells; actives raise or lower the signal. An outline of the steps:
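TGF-b1 measured via ELISA, 24 h after chemical dosing of human bronchial epithelial cells (BE3C). Overt cytotoxicity assessed in parallel by SRB (0.1%, TCA-fixed, 560 nm); analysis bidirectional relative to DMSO.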

Read-out in experiment [6]: Transforming growth factor beta 1 (TGFb1), TGFB1 (gene 7040)
The experiment can be described thus: BSK_KF3CT_TGFb1: BioMAP Diversity Plus: KF3CT Assay for Transforming growth factor beta 1 (TGFb1) Biomarker Activity (AID 2283072). Conditions: primary human keratinocytes with fibroblasts; actives raise or lower the signal. An outline of the steps:
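TGF-b1 ELISA on a 24 h dosed co-culture of human keratinocytes and foreskin fibroblasts; cytotoxicity tracked in parallel cultures by SRB staining.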

The nature of experiment [7]: BSK_BT_PBMCCytotoxicity: PBMC Cytotoxicity Assessment in the BioMAP Diversity Plus: BT Assay (AID 2284225).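 Further: PBMC viability measured by Alamar Blue dye reduction fluorescence.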 Conditions: primary human B cells with PBMC. The essentials: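 Primary human co-culture of B cells and PBMC, pre-dosed 1 h then activated with SEB and TSST-1. Cytotoxicity is taken from Alamar Blue dye reduction, added for 6 h at the end of a 90 h incubation.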

Read-out in experiment [8]: Secreted IgG (sIgG), gene 3500
Briefly: BSK_BT_sIgG: BioMAP Diversity Plus: BT Assay for Secreted IgG (sIgG) Biomarker Activity (AID 2284226). Conditions: primary human B cells with PBMC. The essentials:
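In this multiplexed co-culture system, ELISA quantifies sIgG 24 h post-treatment. Endpoint analysis uses positive fitting direction, DMSO negative control.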

Experiment [9] can be described thus: BSK_BT_Bcell_Proliferation: Viability Assessment in the BioMAP Diversity Plus: BT Assay for B cell Proliferation (AID 2284227). Conditions: primary human B cells with PBMC. An outline of the steps: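 SRB-based protein staining (0.1% SRB after 10% TCA fixation, 560 nm) quantifies proliferation in human B cells co-cultured with PBMC, 72 h post-dosing, with signal gain scored relative to DMSO negative control.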

Read-out in experiment [10]: Interleukin 17A (IL17A), IL17A (gene 3605)
The experiment can be described thus: BSK_BT_xIL17A: BioMAP Diversity Plus: BT Assay for Interleukin 17A (IL17A) Biomarker Activity (AID 2284229). As to conditions: primary human B cells with PBMC. An outline of the steps: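 Secreted IL-17A was the measured endpoint, read by Luminex xMAP multiplex in supernatants of a human B cell/PBMC co-culture harvested 24 h after chemical dosing. Signal increase relative to DMSO defined activity.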

Read-out in experiment [11]: Tumor necrosis factor (Homo sapiens) (UniProt P01375)
The experiment can be described thus: BSK_BT_xTNFa: BioMAP Diversity Plus: BT Assay for Tumor necrosis factor alpha (TNF-alpha) Biomarker Activity (AID 2284230). As to conditions: primary human B cells with PBMC. An outline of the steps: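 Compounds were added to a B cell plus PBMC co-culture, and after 24 h secreted TNF-alpha was quantified with Luminex xMAP technology, with responses fitted upward from the DMSO control.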

Read-out in experiment [12]: Collagen I, COL1A1 (gene 1277)
The experiment can be described thus: BSK_MyoF_CollagenI: BioMAP Diversity Plus: MyoF Assay for Collagen I Biomarker Activity (AID 2284238). Conditions: primary human lung fibroblasts. An outline of the steps:
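Lung fibroblasts (human primary) dosed, 24 h; Collagen I by ELISA; positive-direction fit vs DMSO control. Parallel SRB total-protein staining (0.1% SRB, 10% TCA fixation, 560 nm) flags overt cytotoxicity.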

Read-out in experiment [13]: Collagen III, COL3A1 (gene 1281)
Briefly: BSK_MyoF_CollagenIII: BioMAP Diversity Plus: MyoF Assay for Collagen III Biomarker Activity (AID 2284239). As to conditions: primary human lung fibroblasts. An outline of the steps:
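ELISA read-out of collagen III from human lung fibroblasts after 24 h of chemical treatment. The DMSO control served as negative control and baseline, with values fitted in the positive direction.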

Read-out in experiment [14]: Interleukin 17F (IL17F), IL17F (gene 112744)
The experiment can be described thus: BSK_BT_xIL17F: BioMAP Diversity Plus: BT Assay for Interleukin 17F (IL17F) Biomarker Activity (AID 2284243). Conditions: primary human B cells with PBMC. The essentials: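 Compound was added to co-cultures of human B cells and PBMC. After 24 hours, IL-17F released into the medium was measured with LumineX xMAP technology. Responses were then fitted upward relative to DMSO.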

Read-out in experiment [15]: Actin alpha 1 (ACTA1), ACTA1 (gene 58)
Briefly: BSK_MyoF_ACTA1: BioMAP Diversity Plus: MyoF Assay for Actin alpha 1 (ACTA1) Biomarker Activity (AID 2284244). Conditions: primary human lung fibroblasts. The essentials: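 MyoF fibroblast system (human lung); a-SMA quantified via ELISA at 24 h; DMSO-normalised, gain-of-signal endpoint.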

Read-out in experiment [16]: Interleukin 2 (IL2), IL2 (gene 3558)
The experiment can be described thus: BSK_BT_xIL2: BioMAP Diversity Plus: BT Assay for Interleukin 2 (IL2) Biomarker Activity (AID 2284245). As to conditions: primary human B cells with PBMC. An outline of the steps:
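Co-cultures of primary human B cells and PBMC are treated with chemical and sampled at 24 h. IL-2 secretion is quantified by Luminex xMAP, with DMSO-treated wells as baseline.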

Read-out in experiment [17]: Basic fibroblast growth factor (bFGF), FGF2 (gene 2247)
The experiment can be described thus: BSK_MyoF_bFGF: BioMAP Diversity Plus: MyoF Assay for Basic fibroblast growth factor (bFGF) Biomarker Activity (AID 2284246). Conditions: primary human lung fibroblasts. An outline of the steps: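 Fibroblasts from human lung, 24 h dosing. bFGF by ELISA; gain of signal over DMSO.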

Read-out in experiment [18]: Collagen IV, COL4A1 (gene 1282)
Briefly: BSK_MyoF_CollagenIV: BioMAP Diversity Plus: MyoF Assay for Collagen IV Biomarker Activity (AID 2284247). As to conditions: primary human lung fibroblasts. The essentials: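 Lung fibroblasts (human primary) treated with chemicals were assayed after 24 h for Collagen IV using an ELISA, with DMSO serving as negative control and baseline for a positive-direction fit.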

Read-out in experiment [19]: Interleukin-8 (IL8), CXCL8 (gene 3576)
The experiment can be described thus: BSK_MyoF_IL8: BioMAP Diversity Plus: MyoF Assay for Interleukin-8 (IL8) Biomarker Activity (AID 2284261). Conditions: primary human lung fibroblasts. The essentials: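 IL-8 levels were measured by ELISA in human lung fibroblasts harvested 24 h after compound addition. Responses were analysed as gain of signal over the DMSO baseline.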

For experiment [20], the target named is Steroid hormone receptor ERR1 (Homo sapiens) (UniProt P11474). The experiment can be described thus: ATG_ERRa_TRANS: Attagene TRANS-FACTORIAL HepG2 Assay for human Estrogen-Related Receptor alpha (ERRa) (AID 2282971; active means hit-call score of the fitted dose curve at least 0.9, where 1 is the maximum). As to conditions: HepG2 Attagene TRANS reporter, ERRa transactivation. An outline of the steps: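 Reporter transcript induction was quantified by RT-PCR and capillary electrophoresis of FAM-labelled, HpaI-cut products after 24 h treatment of HepG2 cells carrying transiently transfected GAL4-UAS reporter units and an exogenous ERRa-Gal4 fusion; activity scored as increase over DMSO.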

Inconclusive results are not listed. Active and inactive are the calls of the source. How the source made its calls, unless noted: active means hit-call score of the fitted dose curve at least 0.9, where 1 is the maximum; inactive means score below 0.9.

Sequence of Tumor necrosis factor (Homo sapiens) (P01375 whole entry, looked up): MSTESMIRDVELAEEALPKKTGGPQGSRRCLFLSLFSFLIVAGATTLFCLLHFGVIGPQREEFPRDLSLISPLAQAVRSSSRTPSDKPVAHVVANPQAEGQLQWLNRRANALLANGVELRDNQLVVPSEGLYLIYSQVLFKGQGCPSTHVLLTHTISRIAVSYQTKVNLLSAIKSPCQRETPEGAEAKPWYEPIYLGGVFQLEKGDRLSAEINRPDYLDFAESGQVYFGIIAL
Sequence of Peroxisome proliferator-activated receptor gamma (Homo sapiens) (P37231 whole entry, looked up, the tested form may be a part): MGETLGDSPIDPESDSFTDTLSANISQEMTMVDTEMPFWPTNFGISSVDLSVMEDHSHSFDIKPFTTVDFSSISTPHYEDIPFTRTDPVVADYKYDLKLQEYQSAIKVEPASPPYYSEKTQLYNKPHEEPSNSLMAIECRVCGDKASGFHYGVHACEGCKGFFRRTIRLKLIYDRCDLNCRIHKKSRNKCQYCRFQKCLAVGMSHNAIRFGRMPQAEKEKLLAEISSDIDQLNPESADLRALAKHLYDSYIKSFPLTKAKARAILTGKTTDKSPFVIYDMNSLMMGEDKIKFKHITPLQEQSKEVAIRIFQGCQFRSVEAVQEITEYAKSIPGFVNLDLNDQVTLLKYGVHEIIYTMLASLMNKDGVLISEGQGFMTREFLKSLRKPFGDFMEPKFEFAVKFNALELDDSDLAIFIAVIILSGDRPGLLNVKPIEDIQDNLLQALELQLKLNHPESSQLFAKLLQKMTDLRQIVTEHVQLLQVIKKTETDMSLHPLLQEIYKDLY
Sequence of Steroid hormone receptor ERR1 (Homo sapiens) (P11474 whole entry, looked up, the tested form may be a part): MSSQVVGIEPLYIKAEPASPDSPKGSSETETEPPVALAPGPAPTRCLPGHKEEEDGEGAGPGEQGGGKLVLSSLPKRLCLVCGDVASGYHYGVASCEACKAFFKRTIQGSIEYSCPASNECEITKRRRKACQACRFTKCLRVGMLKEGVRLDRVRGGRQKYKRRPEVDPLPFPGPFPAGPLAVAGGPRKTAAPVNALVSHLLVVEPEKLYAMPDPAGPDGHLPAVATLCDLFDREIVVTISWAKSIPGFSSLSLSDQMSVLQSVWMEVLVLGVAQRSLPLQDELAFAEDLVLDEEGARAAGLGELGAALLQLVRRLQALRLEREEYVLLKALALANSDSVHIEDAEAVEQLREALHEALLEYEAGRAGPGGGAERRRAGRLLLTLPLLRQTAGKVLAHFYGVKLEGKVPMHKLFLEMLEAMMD

`CC(C)C#N`: the result in [1], in [2] and in [3] was inactive.

In the case of `CC(C)CCCCCCCOC(=O)c1ccccc1C(=O)OCCCCCCCC(C)C`, the outcome in experiment [4], in experiment [5], in experiment [6], in experiment [7], in [8] and in experiment [9] was inactive. The result in experiment [10], in experiment [11], in experiment [12], in [13], in [14] and in experiment [15] was inactive. The result in experiment [16], in [17], in experiment [18] and in experiment [19] was inactive.

As a reminder, the AC50 is the concentration at which the activity in the assay is half-maximal. Regarding `CC(=O)/C=C/c1ccccc1`, the outcome in experiment [4], in [5], in experiment [6], in experiment [12], in [13] and in experiment [15] was inactive. In addition, the outcome in experiment [17], in experiment [18] and in experiment [19] was inactive. In addition, the AC50 in experiment [7] is 17.4 µM (active); in experiment [8], 27.2 µM (active); in experiment [9] it was 26.1 µM (active); in [10], 20 µM (active); in [11], 20 µM (active); in [14] it was 20 µM (active). The AC50 in [16] was 20 µM (active).

In the case of `O=C1C(Cl)=C(Cl)C(=O)C(Cl)=C1Cl`, the AC50 in experiment [4] was 4.54 µM (active); in experiment [6], 20 µM (active); in [7], 26.4 µM (active); in [8], 32.6 µM (active); in experiment [9], 26 µM (active); in experiment [10], 20 µM (active). Besides, the AC50 was 20 µM (active) in experiment [11]; 16.6 µM (active) in [12]; 14.4 µM (active) in experiment [13]; 28.8 µM (active) in experiment [14]; 23.8 µM (active) in experiment [15]; 29.3 µM (active) in experiment [16]. The AC50 in [17] is 30.9 µM (active); in experiment [18], 25 µM (active); in experiment [19], 32 µM (active). Moreover, the outcome in experiment [5] was inactive.

Turning to `CCNCC`, in experiment [20], the outcome was inactive.

As for `O=[N+]([O-])O`, the result in experiment [1], in [2] and in experiment [3] was inactive.

Consider `CC(C)(Cl)Cl`, for which the molecule was classed as inactive in [1] and in [2]. Further, the AC50 in [3] is 0.413 µM (active).

Turning to `C=CC(=O)OCCO`, the result in experiment [2] and in [3] was inactive.

Turning to `Nc1ccc([N+](=O)[O-])cc1N`, the molecule was classed as inactive in experiment [20].

Consider `Oc1ccc(C2(c3ccc(O)cc3)c3ccccc3-c3ccccc32)cc1`, for which the outcome in [20] was inactive.
